Potency data for 17 compounds are collected here from PubChem BioAssay (NCATS).

Results filed as inconclusive are left out. Where a call stands in place of a potency, no number is given. Activity calls are given as the source filed them. The call rests on the fitted dose curve; in most records, active means well fitted inhibition curve with a large enough effect; inconclusive means small, poorly fitted or top-dose-only effect; inactive means flat fitted curve, though single readings scatter.
Potency means the concentration at half of the fitted maximal effect.

For this assay, the target named is Dual specificity protein kinase CLK4 (Homo sapiens) (UniProt Q9HAZ1). Briefly: qHTS Assay for Inhibitors of CDC-like Kinase 4 (Kinase-Glo Assay) (AID 1770). Further: nearly all actives have a fitted effect of over 65% in size. The conditions noted are these: recombinant Clk4, Kinase-Glo ATP depletion luminescence; series mostly up to 66.7 µM. The method, boiled down: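 Luminescent ATP-depletion read-out (Kinase-Glo) after 4.5 h room-temperature reaction of Clk4 (25 nM final) with RS peptide (100 uM) and ATP (1 uM), pH 7.5 Tris buffer with MgCl2 and DTT.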
Sequence of Dual specificity protein kinase CLK4 (Homo sapiens) (Q9HAZ1 whole entry, looked up): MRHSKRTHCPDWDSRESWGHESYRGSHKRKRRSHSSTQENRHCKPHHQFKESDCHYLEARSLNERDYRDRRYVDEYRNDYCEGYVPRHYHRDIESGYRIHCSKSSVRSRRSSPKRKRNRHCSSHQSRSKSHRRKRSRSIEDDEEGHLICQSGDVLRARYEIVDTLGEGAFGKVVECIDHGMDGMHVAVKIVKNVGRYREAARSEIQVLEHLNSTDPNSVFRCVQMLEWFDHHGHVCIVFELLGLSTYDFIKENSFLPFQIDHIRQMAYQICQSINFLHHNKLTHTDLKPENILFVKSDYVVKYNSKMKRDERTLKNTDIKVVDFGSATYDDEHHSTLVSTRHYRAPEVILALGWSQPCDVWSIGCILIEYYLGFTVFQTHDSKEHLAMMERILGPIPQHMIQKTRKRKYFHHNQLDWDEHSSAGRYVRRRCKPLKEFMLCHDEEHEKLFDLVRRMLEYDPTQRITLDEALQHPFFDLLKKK
Background: Quantitative high-throughput screening tests each substance at several concentrations.
As for `Cc1cccc(CNc2ncncc2-c2ccccc2CN(C)C)c1`, the Potency result was “inactive”.
Take `COc1ccc(Oc2ncc3nc(-c4cc(F)cc(F)c4)c(=O)n(C4CC4)c3n2)cc1`: the Potency entry was “inactive”.
Turning to `O=c1c(-c2ccccc2)nc2cnc(Oc3ccccc3)nc2n1C[C@H]1CCCO1`, the Potency result was “inactive”.
Turning to `COc1ccccc1-c1nccc(N2CCN(C)CC2)n1`, the Potency entry is “inactive”.
For `Cc1nc2cnc(N3CCN(C)CC3)nc2n(CCc2ccccc2)c1=O` the value was “inactive”; for `COc1cccc(-c2cncnc2NCCN2CCOCC2)c1`, “inactive”.
For `O=c1c(CCc2ccccc2)nc2cnc(Oc3ccccc3)nc2n1C1CC1` the value was “inactive”; for `CCNc1ncc2ncc(=O)n(Cc3ccc(F)cc3)c2n1`, 7.94 µM (active); for `c1ccc(CNc2nc(-c3cccnc3)nc3ccccc23)cc1`, 7.08 µM (active).
On to `COc1cccc(Cn2c(=O)cnc3cnc(Nc4cccc(OC)c4)nc32)c1`, for which the Potency is 2.24 µM (active).
For `COc1cccc(-c2ccc3ncnc(NCc4cnc(C)cn4)c3c2)c1` the value was 3.16 µM (active); for `Cn1c(=O)c(-c2ccccc2)nc2cnc(N3CCOCC3)nc21`, “inactive”; for `CN1CCN(c2ncc3nc(-c4cn(C)c5ccccc45)c(=O)n(C[C@H]4CCCO4)c3n2)CC1`, “inactive”.
`COc1cccc(-c2nc(NC3CC3)c3ccccc3n2)c1`: the Potency is 7.08 µM (active).
For `COc1ccc2[nH]cc(CCNc3ncnc4ccc(-c5ccoc5)cc34)c2c1` the value was 0.794 µM (active).
For `O=c1c(-c2cccc(F)c2)nc2cncnc2n1Cc1ccc(F)cc1` the value was “inactive”; for `COc1ccccc1CNc1ncnc2ccc(-c3cccc(NS(C)(=O)=O)c3)cc12`, 11.2 µM (active).
